The results in this text go back to PubChem BioAssay (NCATS).

Records with an inconclusive call do not appear. A number with no mark means an inactive call. The source made the active and inactive calls. The call rests on the fitted dose curve.

For the assay, the target named is Retinoic acid receptor RXR-alpha (Homo sapiens) (UniProt P19793). As to the kind of experiment: qHTS assay for small molecule agonists of retinoid X receptor alpha signaling (AID 588544). As to conditions: HEK293T RXRa-UAS-bla, beta-lactamase reporter, 18 h; series mostly up to 76.7 µM; activation: at the top concentration. An excerpt: NIH Chemical Genomics Center [NCGC] U.S. Environmental Protection Agency [EPA] National Institutes of Environmental Health Sciences [NIEHS] National Toxicology Program [NTP] NCGC Assay Overview The Retinoid X receptor (RXR), a nuclear hormone receptor is expressed in liver, spleen, placenta, epidermis, central nervous system. These receptors are able to form homo and heterodimers with other nuclear receptors and due to this heterodimerizing ability, RXR functions as master regulators producing diverse physiological effects. Three subtypes of RXR exist; alpha, beta and gamma. Retinoid X receptor alpha (RXR-alpha) has potential roles in metabolic signaling pathways, skin alopecia, dermal cysts, cardiac development, insulin sensitization etc. Therefore screening environmental chemicals on RXR-alpha signaling can be used for the studies focused on such therapeutic applications.
Sequence of Retinoic acid receptor RXR-alpha (Homo sapiens) (P19793 whole entry, looked up): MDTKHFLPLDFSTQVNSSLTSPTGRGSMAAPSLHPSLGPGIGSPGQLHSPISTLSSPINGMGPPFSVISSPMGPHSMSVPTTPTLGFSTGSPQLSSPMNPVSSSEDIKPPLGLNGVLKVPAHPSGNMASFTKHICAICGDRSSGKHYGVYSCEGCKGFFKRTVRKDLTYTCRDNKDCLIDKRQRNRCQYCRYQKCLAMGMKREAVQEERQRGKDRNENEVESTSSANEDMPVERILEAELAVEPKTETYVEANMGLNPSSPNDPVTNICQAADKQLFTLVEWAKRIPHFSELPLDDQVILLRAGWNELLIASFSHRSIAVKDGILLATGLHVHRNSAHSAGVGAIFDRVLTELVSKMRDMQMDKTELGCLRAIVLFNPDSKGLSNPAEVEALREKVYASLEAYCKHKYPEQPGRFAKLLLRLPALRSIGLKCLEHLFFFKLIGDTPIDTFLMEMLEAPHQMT
NCGC Assay Protocol Summary Using a beta-lactamase reporter-gene under control of Retinoid X receptor--alpha (RXR-alpha) response element, a cell-based assay [GeneBLAzer (RXR-alpha -UAS-bla assay developed by Invitrogen] was used to measure RXR-alpha ligands signaling. GeneBLAzer RXR-alpha -UAS-bla HEK293T cells were used with assay medium containing 2% charcoal-stripped FBS. The assay was performed in clear bottom black Greiner 1536-well plates. 9-cis-retinoic acid was used in the screen as the positive control. Library compounds were measured for their ability to stimulate the reporter gene activity. Compounds were screened in a titration series in 1536-well format. The fluorescence intensity (405 nm excitation, 460/530 nm emission) was measured using an EnVision plate reader. Data was normalized relative to 9-cis-retinoic acid control (500 nM, 100%), and DMSO only wells (basal, 0%). Concentration-response titration points for each compound were fitted to the Hill equation yielding concentrations of half-maximal stimulation (EC50) and maximal response (efficacy) values. qHTS protocol for RXR-alpha beta-lactamase assay in agonist mode [Step] [Parameter] [Value] [Description] 1. Reagent; 6 uL; 2500 cells/well 2. Incubation; 37 C for 4 hrs 3. Compounds; 23 nL; 0.59 nM to 92 uM 4. Controls (9-cis-retinoic acid); 23 nL, - One column with dose response, start 38 uM, 1:3 dilutions in duplicates - Final concentrations of 500 nM and 50 nM in two columns 5. Incubation; 37 C for 18 hrs 6. Detection reagent; 1 uL of CCF4-dye 7. Incubation; RT for 2 hrs 8. Detection; Fluorescence; Envision plate reader
For orientation: Quantitative high-throughput screening tests each substance at several concentrations.
Consider `c1ccc2ncccc2c1`, for which the “activation” value was -4.84%.
On to `Nc1cc([N+](=O)[O-])ccc1O`, for which the Potency entry was “inactive”.
As to `Nc1ccc2c(c1)C(=O)c1ccccc1C2=O`, the Potency result was “inactive”.
`Cc1c(C(=O)O)c(O)cc2c1C(=O)c1c(O)c([C@H]3O[C@H](CO)[C@@H](O)[C@H](O)[C@H]3O)c(O)c(O)c1C2=O`: the “activation” value is 7.18%.
As for `CCCCNCC`, the “activation” value is 2.41%.
Take `CC(C)COC(=O)COc1cc(Cl)c(Cl)cc1Cl`: the “activation” value was 7.72%.
As for `Nc1cc(C(=O)O)c(O)c(S(=O)(=O)O)c1`, the “activation” value is 0.313%.
As for `c1c[nH]cn1`, the “activation” value is -0.641%.
`CCCCC(CC)COCCCN` (stereo not given): the “activation” value was 1.33%.
Take `Oc1cc(Cl)cc(Cl)c1Cl`: the “activation” value was -6.16%.
In the case of `O=C(O)c1ccc([N+](=O)[O-])cc1`, the Potency result was “inactive”.
For `O=C1c2ccccc2C(=O)C1(O)O`, the “activation” value was -0.387%.
Still for that read-out and setting: the same measure for `COc1ccc(C)cc1N`: 3.58%; for `CCOc1ccc2nc(N)sc2c1`: -7.51%.
For `Nc1ccccc1O`, the “activation” value is -17.7%.
In the case of `CCCC(=O)OC(=O)CCC`, the Potency entry was “inactive”.
For `C=CC(=O)OCCCCCCOC(=O)C=C`, the “activation” value was -29%.
As for `Cc1ccc(O)c(N)c1`, the “activation” value was -2.9%.
Still for that read-out and setting: the same measure for `Nc1cnn([C@@H]2O[C@H](CO)[C@@H](O)[C@H]2O)c(=O)n1`: -3.53%; for `O=CC(=O)c1ccccc1`: -5.84%.
`Oc1ccc2c(c1)OCO2`: the “activation” value was 10.5%.
In the case of `Brc1cc(Oc2cc(Br)c(Br)c(Br)c2Br)c(Br)c(Br)c1Br`, the “activation” value was -12.1%.
On the same count and under the same terms, then `COc1cc(-c2ccc(N=C=O)c(OC)c2)ccc1N=C=O`, with 14.1%; and `c1ccc2c(c1)ccc1ccccc12`, with -2.53%; and `Brc1ccc(-c2ccccc2)cc1`, with -3.66%.
Turning to `C/C(Cl)=C/CCl`, the “activation” value was 4.13%.
For the compound `c1ccncc1`, the “activation” value is -0.103%.
On the same count and under the same terms, then `CCCCCCCC/C=C\CCCCCCCC(=O)N(CCO)CCO`, with -9.77%.
For `CCCCC(CC)COC(=O)COc1ccc(Cl)cc1Cl` (stereo not given), the Potency result was “inactive”.
Still for that read-out and setting: then `O=C(OCc1ccccc1)c1ccccc1O`, with “inactive”.
On to `CC(=O)c1ccc(Cl)c(Cl)c1Cl`, for which the “activation” value is -0.0286%.
Still for that read-out and setting: the same measure for `Nc1ccc(N=Nc2ccccc2)c(N)c1`: -8.26%.
Still for that read-out and setting: the same measure for `O=C1OC(=O)c2ccccc21`: 10.7%.
With `Cc1ccc(S(N)(=O)=O)cc1`, the Potency entry is “inactive”.
For `C=Cc1cccc(C)c1`, the “activation” value is -1.91%.
On the same count and under the same terms, then `CCNC(=S)NCC`, with 1.53%.
On the same count and under the same terms, then `c1ccc(SCCSc2ccccc2)cc1`, with -6.01%; and `C/C=C/C=C/C=O`, with 9.22%.
The same measure, in the same setting: then `Cc1ccc(C(=O)O)cc1[N+](=O)[O-]`, with 0.272%; and `c1ccc(COCc2ccccc2)cc1`, with -8.59%.
